Only some compounds are listed: those with a hit (about 6.6% of all), similar ones and a draw of the others.
SW480 rereplic: inducers of DNA re-replication in SW480 colon cancer cells | 340,000 tested, 1.8% active | SW480 DNA re-replication, Hoechst DNA content imaging, 48 h | Potency, µM (titrated, usually from 46.1 µM), without a hit: top-dose re-replication activation, hits mostly activators; further: % of control where 0% means no effect; nearly all actives have a fitted effect of over 55% in size
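First, 250 cells per well were seeded. Next, compound or vehicle (23 nL) was pinned in, plates sat 48 hr at 37 C. Finally Hoechst was added for 40 min before fluorescence scanning.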
RGS4 inh: human RGS4 inhibition; Transcreener GDP fluorescence polarization, RGS4-accelerated GTP hydrolysis; Potency, µM (highest dose often 114 µM), without a hit: at the top dose activity change, negative = inhibition, actives largely listed as inhibitors; 390,000 tested, 0.039% active; AID 504845; further: on the % scale 0 is the no-effect control and ±100 the full control effect; nearly all actives have a fitted effect of over 75% in size
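MLSMR compounds (23 nl, pin-transferred) preincubated 10 min at room temperature with a 500nM (2x) first reagent, then RGS4 at 900nM (2x) plus Transcreener GDP mix added; fluorescence polarization (620/688 nm) read before and after 90 min at 30 °C.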
KB-V1 MDR tox: KB-V1 MDR subline cytotoxicity | KB-V1 MDR cells viability, CellTiter-Glo, 72 h | Potency, µM (top dose mostly 46.1 µM), hits mostly cytotoxic | 400,000 tested, 3.4% active; further: on the % scale 0 is the no-effect control and ±100 the full control effect; nearly all actives have a fitted effect of over 60% in size
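Following 72 h at 37 degrees C with compound, KB-V1 cell viability was read by CellTiter-Glo luminescence, medium being phenol-red-free DMEM plus 10% FBS; concentration-response parameters came from normalized, curve-fitted qHTS data.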
PTAP TSG101 blk: blocks PTAP/TSG101 interaction to inhibit HIV-1 budding. Q99816. Fluorescence polarization, FITC-PTAP peptide / Tsg101 binding. Potency, µM (highest dose often 115 µM), inactives show top-dose activity change, negative = inhibition, usual class: inhibitors. 340,000 tested, under 10 active; active means well fitted inhibition curve with a large enough effect in the main read-out, with a control signal flat, not every such curve was filed as active; inconclusive means small, poorly fitted or top-dose-only effect, or effect the other way, or a change in a side signal; inactive means no such curve, though single readings can be large or run the other way; further: % of control where 0% means no effect
Target sequence (Q99816 whole entry, looked up): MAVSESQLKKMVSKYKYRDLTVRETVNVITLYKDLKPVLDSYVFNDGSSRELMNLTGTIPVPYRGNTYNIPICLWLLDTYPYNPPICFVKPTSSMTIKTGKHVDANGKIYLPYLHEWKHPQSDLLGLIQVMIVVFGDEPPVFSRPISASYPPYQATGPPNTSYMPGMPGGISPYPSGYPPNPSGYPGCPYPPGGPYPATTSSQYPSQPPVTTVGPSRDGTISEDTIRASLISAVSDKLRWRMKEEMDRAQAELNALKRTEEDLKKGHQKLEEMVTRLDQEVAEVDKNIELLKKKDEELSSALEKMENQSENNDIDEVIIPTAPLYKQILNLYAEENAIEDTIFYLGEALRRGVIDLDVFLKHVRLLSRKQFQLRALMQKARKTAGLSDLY
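Fluorescence polarization binding of Tsg101 binding domain (10 uM final) to FITC-labeled PTAP peptide (50 nM final) in HEPES pH 7.5 buffer with NaCl, Tween 20, EDTA, TCEP. Compounds added before peptide; binding 20 min at RT.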
MCF10A rereplic: DNA re-replication induction in MCF 10a cells; MCF 10A DNA re-replication, Hoechst nuclear intensity, 48 h; Potency, µM (titrated, usually from 46.1 µM), for the others: at the highest dose activity, positive = re-replication, actives largely listed as activators; 350,000 tested, 2.9% active; AID 624296; further: % of control where 0% means no effect; nearly all actives have a fitted effect of over 50% in size
KB-3-1 tox: kills parental KB-3-1 adenocarcinoma cells. KB-3-1 viability, CellTiter-Glo ATP luminescence, 72 h. Potency, µM (highest dose often 46.1 µM), actives largely listed as cytotoxic. 400,000 tested, 1.4% active. AID 1347075; further: on the % scale 0 is the no-effect control and ±100 the full control effect; nearly all actives have a fitted effect of over 60% in size
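Multi-concentration cytotoxicity screen in KB-3-1 cells grown in DMEM lacking phenol red with 10% FBS. After 72 h at 37 °C with compound, ATP-dependent luminescence was recorded.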
* marks the source's active call; other numbers are inactive results; ! = not confirmed by another sample; [ ] = remark or other dose. Unless noted, the call rests on the fitted dose curve; in most records, active means well fitted curve in the direction sought with a large enough effect; inconclusive means small, poorly fitted or top-dose-only effect, or another doubt; inactive means no such curve, though single readings can be large; an effect the other way counts as inactive or inconclusive. Potency means the concentration at half of the fitted maximal effect.

Cc1cc(-c2ccc(C(C)C)c(S(=O)(=O)N3CCC(C)CC3)c2)on1 was read as SW480 rereplic -1%, RGS4 inh 13%, KB-V1 MDR tox inactive, PTAP TSG101 blk 2%, MCF10A rereplic -3% and KB-3-1 tox 21µM*.
`CCCCC(=O)NC(c1ccc(OC)c(OC)c1)c1c(O)ccc2ccccc12` (stereo not given) gave SW480 rereplic -5%, RGS4 inh -30%, KB-V1 MDR tox 15µM*, PTAP TSG101 blk 1%, MCF10A rereplic 3% and KB-3-1 tox inactive.
For Cc1cccc(C)c1NC(=O)c1sc(-n2nc(C)c(Cc3ccccc3)c2C)nc1C the results were RGS4 inh -5%.
COc1ccc(-c2cn(-c3ccc(C)cc3)c(S(=O)(=O)CC(=O)Nc3ccccc3)n2)cc1 was read as RGS4 inh -16%, KB-V1 MDR tox inactive and KB-3-1 tox inactive.
Screening Cc1ccccc1-n1nc(C(=O)c2cccs2)cc(-c2nc3ccccc3[nH]2)c1=N returned SW480 rereplic inconclusive, RGS4 inh 8%, KB-V1 MDR tox 2.3µM*, PTAP TSG101 blk 0%, MCF10A rereplic 26% and KB-3-1 tox inactive.
`CC(C)(C)C(=O)CN1C(=O)C2(OCCO2)c2ccccc21` gave SW480 rereplic -5%, RGS4 inh -2%, KB-V1 MDR tox inactive, PTAP TSG101 blk -5%, MCF10A rereplic -1% and KB-3-1 tox inactive.
Screening COc1cc(-c2nnc(-c3cc(OC)c(OC)c(OC)c3)o2)cc(OC)c1OC returned SW480 rereplic -7%, RGS4 inh 40%, KB-V1 MDR tox inactive, PTAP TSG101 blk 0%, MCF10A rereplic 1% and KB-3-1 tox inconclusive.
Screening Cc1cc(C)cc(C(=O)NCC(=O)N2CCN(C(c3ccccc3)c3ccccc3)CC2)c1 returned SW480 rereplic inconclusive, RGS4 inh -1%, KB-V1 MDR tox 18µM*, PTAP TSG101 blk -2%, MCF10A rereplic 16µM* and KB-3-1 tox inconclusive.
COc1cc(C(=O)c2cocc2C(=O)c2ccc3c(c2)OCO3)cc(OC)c1OC was read as SW480 rereplic 1.8µM*, RGS4 inh 12%, KB-V1 MDR tox 1.2µM*, PTAP TSG101 blk -1%, MCF10A rereplic inconclusive and KB-3-1 tox inconclusive.
For CC1CCCCC1NC(=O)COC(=O)c1c2c(nc3ccccc13)/C(=C/c1ccco1)CC2 (stereo not given) the results were SW480 rereplic 15µM*, RGS4 inh inconclusive, KB-V1 MDR tox inactive, PTAP TSG101 blk -2%, MCF10A rereplic 16µM* and KB-3-1 tox inactive.
For COc1ccc(-c2nc(C)c(CCNS(=O)(=O)c3cc(C)c(C)cc3C)s2)cc1 the results were RGS4 inh 3%, KB-V1 MDR tox 18µM* and KB-3-1 tox inconclusive.
For O=C(CSc1nc2ccccc2s1)N/N=C/c1ccc(C(=O)O)cc1 the results were SW480 rereplic -3%, RGS4 inh -5%, KB-V1 MDR tox inconclusive, PTAP TSG101 blk 3%, MCF10A rereplic -1% and KB-3-1 tox inactive.
`c1ccc2nc3c(nc2c1)c1ccccc1n3CCN1CCOCC1` gave SW480 rereplic inconclusive, RGS4 inh 6%, KB-V1 MDR tox inconclusive, PTAP TSG101 blk -7%, MCF10A rereplic 18µM* and KB-3-1 tox inactive.
`COc1ccc(-c2nc3c(c(=O)n(C)c(=O)n3C)n2CC2CC(c3ccccc3)=NO2)cc1OC` (stereo not given) gave SW480 rereplic 1%, RGS4 inh 26%, KB-V1 MDR tox 5.8µM*, PTAP TSG101 blk -8%, MCF10A rereplic 8% and KB-3-1 tox inactive.
`CCCn1c(=N)c(C(=O)NCC2CCCO2)cc2c(=O)n3cc(C)ccc3nc21` (stereo not given) gave RGS4 inh -7%, KB-V1 MDR tox inactive and KB-3-1 tox inactive.
`CCOc1ccccc1-c1noc(CSc2nnc(-c3ccccc3)n2-c2ccc(F)cc2)n1` gave RGS4 inh -31%, KB-V1 MDR tox inconclusive and KB-3-1 tox inactive.
